According to PubChem BioAssay:
Calls of active or inactive are those of the source.

Columns and labels:
[1] = tested on: Plasmodium falciparum Sir2 (PF13_0152, Sir2A); assay: Plasmodium falciparum Sir2A binding compounds – biochemical, small-molecule microarray, 635 nm fluorescence, primary screen (AID 1098); conditions: fluorescence 635 nm, higher = more signal;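 further: score merges spot fluorescence intensity with its signal-to-noise ratio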
[2] = probe aDKK1 binding to arrayed compounds – biochemical, biotinylated probe, 635/667 nm fluorescence, primary screen (AID 1099); conditions: small-molecule microarray, higher = more signal;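 further: score merges 667nm spot fluorescence with signal to noise across triplicate slides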
[3] = probe aCHRDL2 binding to arrayed compounds – biochemical, biotinylated probe, 635/667 nm fluorescence, primary screen (AID 1100); conditions: small-molecule microarray, higher = more signal
[4] = change in splice reporter luminescence, either direction, cell-based, HEK293, spliceosome inhibition project, primary screen (AID 1101); conditions: HEK293 splicing luciferase reporter, 24 h, higher = more signal, called active from +8 up or from −8 down;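 further: HEK293 cells carrying a splicing-competent luciferase reporter gene; test concentration not given here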
[5] = biological target: Fibroblast growth factor 10 (Homo sapiens) (UniProt O15520); assay: compounds binding fibroblast growth factor 10 – biochemical, small-molecule microarray, 635 nm fluorescence, primary screen (AID 1102); conditions: FGF10 binding, fluorescence 635 nm, higher = more signal
Sequence of Fibroblast growth factor 10 (Homo sapiens) (O15520 whole entry, looked up): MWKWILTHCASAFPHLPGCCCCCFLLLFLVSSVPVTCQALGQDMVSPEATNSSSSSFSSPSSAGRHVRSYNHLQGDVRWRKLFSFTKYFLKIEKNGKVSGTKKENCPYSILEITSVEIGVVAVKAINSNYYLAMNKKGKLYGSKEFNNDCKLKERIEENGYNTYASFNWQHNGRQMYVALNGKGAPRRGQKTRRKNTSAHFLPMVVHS

[6] = tested on: glycogen synthase kinase-3 (GSK3A per assay name; protocol says GSK3B); assay: compounds binding glycogen synthase kinase-3 – biochemical, small-molecule microarray, 635 nm fluorescence, GSK3A, primary screen (AID 1103); conditions: fluorescence 635 nm, higher = more signal; further: the record names both GSK3A and GSK3B
[7] = biological target: Epidermal growth factor receptor (Homo sapiens) (UniProt P00533); assay: compounds binding epidermal growth factor receptor – biochemical, small-molecule microarray, 635 nm fluorescence, primary screen (AID 1104); conditions: EGFR binding, higher = more signal;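 further: score merges 667 nm emission intensity with spot signal to noise over triplicate slides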
Sequence of Epidermal growth factor receptor (Homo sapiens) (P00533 whole entry, looked up): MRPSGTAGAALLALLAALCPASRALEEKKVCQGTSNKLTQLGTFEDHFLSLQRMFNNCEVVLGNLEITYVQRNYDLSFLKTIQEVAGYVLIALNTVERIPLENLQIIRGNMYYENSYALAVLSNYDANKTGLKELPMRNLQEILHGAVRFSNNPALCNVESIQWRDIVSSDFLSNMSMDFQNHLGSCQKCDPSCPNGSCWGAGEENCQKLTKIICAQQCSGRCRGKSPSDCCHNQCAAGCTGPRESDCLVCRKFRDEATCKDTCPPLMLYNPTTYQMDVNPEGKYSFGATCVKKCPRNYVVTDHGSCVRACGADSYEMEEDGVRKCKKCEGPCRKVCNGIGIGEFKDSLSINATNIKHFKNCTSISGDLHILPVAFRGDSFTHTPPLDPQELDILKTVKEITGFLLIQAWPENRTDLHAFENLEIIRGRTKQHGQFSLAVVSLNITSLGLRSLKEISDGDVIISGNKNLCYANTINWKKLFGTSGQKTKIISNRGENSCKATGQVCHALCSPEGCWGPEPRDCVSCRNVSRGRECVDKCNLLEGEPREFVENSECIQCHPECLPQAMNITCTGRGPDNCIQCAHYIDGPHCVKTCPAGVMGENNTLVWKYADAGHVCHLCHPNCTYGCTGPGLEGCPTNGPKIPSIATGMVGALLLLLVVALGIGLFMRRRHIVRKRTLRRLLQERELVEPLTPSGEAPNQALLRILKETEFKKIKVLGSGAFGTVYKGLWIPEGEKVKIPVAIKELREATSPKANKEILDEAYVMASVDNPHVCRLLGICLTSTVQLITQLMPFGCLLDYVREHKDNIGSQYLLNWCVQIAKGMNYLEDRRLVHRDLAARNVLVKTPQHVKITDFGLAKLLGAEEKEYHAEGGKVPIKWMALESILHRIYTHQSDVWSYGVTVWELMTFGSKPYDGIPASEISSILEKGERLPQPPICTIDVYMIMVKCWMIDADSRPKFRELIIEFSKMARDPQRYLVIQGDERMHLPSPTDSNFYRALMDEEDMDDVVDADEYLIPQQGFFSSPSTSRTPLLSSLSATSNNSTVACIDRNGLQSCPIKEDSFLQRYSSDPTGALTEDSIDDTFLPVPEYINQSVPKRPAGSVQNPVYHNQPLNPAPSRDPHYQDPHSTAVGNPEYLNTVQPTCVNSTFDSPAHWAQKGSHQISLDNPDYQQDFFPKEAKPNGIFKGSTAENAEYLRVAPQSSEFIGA

[8] = biological target: Follistatin-related protein 3 (Homo sapiens) (UniProt O95633); assay: compounds binding follistatin-related protein 3 – biochemical, small-molecule microarray, 635 nm fluorescence, primary screen (AID 1105); conditions: FSTL3 binding, higher = more signal;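 further: score merges emission near 667 nm and signal to noise per printed spot across three slides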
Sequence of Follistatin-related protein 3 (Homo sapiens) (O95633 whole entry, looked up): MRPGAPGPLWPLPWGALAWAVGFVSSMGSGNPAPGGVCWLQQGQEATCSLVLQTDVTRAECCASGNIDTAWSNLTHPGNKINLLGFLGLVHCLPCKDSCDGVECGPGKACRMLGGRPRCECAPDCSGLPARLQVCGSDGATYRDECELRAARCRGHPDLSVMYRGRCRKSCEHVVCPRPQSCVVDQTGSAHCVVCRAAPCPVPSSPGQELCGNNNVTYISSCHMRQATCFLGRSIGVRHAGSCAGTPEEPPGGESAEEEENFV

[9] = biological target: Dickkopf-related protein 1 (Homo sapiens) (UniProt O94907); assay: small molecules binding DKK1 protein – biochemical, small-molecule microarray, 635 nm fluorescence scan, primary screen (AID 1106); conditions: higher = more signal;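 further: score merges emission near 667 nm with signal to noise over three replicate slides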
Sequence of Dickkopf-related protein 1 (Homo sapiens) (O94907 whole entry, looked up): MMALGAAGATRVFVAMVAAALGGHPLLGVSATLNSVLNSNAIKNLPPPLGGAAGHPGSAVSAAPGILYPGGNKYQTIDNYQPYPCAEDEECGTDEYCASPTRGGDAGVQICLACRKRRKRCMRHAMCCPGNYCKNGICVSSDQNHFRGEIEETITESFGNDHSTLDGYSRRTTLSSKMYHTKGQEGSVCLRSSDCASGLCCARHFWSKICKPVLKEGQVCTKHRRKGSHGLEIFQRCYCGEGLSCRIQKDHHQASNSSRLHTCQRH

[10] = tested on: Inhibin beta A chain (activin A); assay: small molecules binding activin A – biochemical, small-molecule microarray, 635 nm fluorescence scan, primary screen (AID 1107); conditions: INHBA, higher = more signal;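 further: mouse activin A protein probed at 4.33 µg/mL on printed slides; score merges bound-protein fluorescence near 667 nm with spot signal-to-noise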
[11] = tested on: Human papillomavirus type 1a protein E7 (residues 44-93); assay: small molecules binding HPV E7 44-93 – biochemical, small-molecule microarray, residues 44-93, 635 nm fluorescence, primary screen (AID 1108); conditions: fluorescence 635 nm, higher = more signal;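 further: E7 fragment applied at 1 µg/mL in TBST for 1 h at 4 C; score combines spot fluorescence with its signal to noise ratio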
[12] = hepatitis C replication reporter changes, two-sided – Huh7 cells, luciferase reporter, HCV replication inhibitor project, primary screen (AID 1109); conditions: Huh7 HCV replicon luciferase reporter, 48 h; higher = more signal;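 further: huh7 hepatoma cells harbouring a luciferase neomycin HCV replicon reporter; luciferase luminescence as measure of HCV replicon replication; test concentration not given here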
[13] = biological target: Left-right determination factor 2 (Homo sapiens) (UniProt O00292); assay: small molecules binding LEFTY2 protein – biochemical, small-molecule microarray, 635 nm fluorescence scan, primary screen (AID 1110); conditions: higher = more signal
Sequence of Left-right determination factor 2 (Homo sapiens) (O00292 whole entry, looked up): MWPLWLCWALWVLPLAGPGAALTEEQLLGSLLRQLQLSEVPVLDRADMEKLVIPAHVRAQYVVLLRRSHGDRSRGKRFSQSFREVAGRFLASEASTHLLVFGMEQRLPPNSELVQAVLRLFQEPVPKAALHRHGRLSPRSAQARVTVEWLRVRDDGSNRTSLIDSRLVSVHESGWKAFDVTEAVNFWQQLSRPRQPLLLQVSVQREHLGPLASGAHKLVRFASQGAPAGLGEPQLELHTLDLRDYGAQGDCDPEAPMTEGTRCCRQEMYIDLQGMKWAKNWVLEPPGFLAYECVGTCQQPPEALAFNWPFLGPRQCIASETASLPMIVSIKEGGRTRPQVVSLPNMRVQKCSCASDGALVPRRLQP

[14] = biological target: Calmodulin-1 (Homo sapiens) (UniProt P0DP23); assay: small molecules binding calmodulin-1 with EGTA – biochemical, small-molecule microarray, Cy5-labelled CALM1, profiling panel (AID 1111); conditions: Cy5-CALM1 binding fluorescence, higher = more signal;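 further: labelled calmodulin applied in Tris saline Tween buffer holding calcium plus EGTA and DTT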
[15] = biological target: Calmodulin-1 (Homo sapiens) (UniProt P0DP23); assay: small molecules binding Ca-loaded calmodulin-1 – biochemical, small-molecule microarray, Cy5-labelled CALM1, plus calcium, artefact control for SMM control-protein annotation, profiling panel (AID 1112); conditions: Cy5-CALM1 binding fluorescence, higher = more signal;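 further: score merges spot fluorescence with signal to noise from triplicate slides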
[16] = probe aWnt5a binding to arrayed compounds – biochemical, biotinylated probe, 635/667 nm fluorescence, primary screen (AID 1113); conditions: small-molecule microarray, higher = more signal;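 further: score merges 667 nm fluorescence intensity with signal-to-noise per printed feature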
[17] = probe aShh binding to arrayed compounds – biochemical, biotinylated probe, 635/667 nm fluorescence, primary screen (AID 1114); conditions: small-molecule microarray, higher = more signal;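 further: probe is biotin-labelled aShh protein from a stem cell growth factor screen; measures binding of labelled protein to compounds printed on the slide; score merges feature fluorescence at 667 nm with signal-to-noise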
[18] = probe aNog binding to arrayed compounds – biochemical, biotinylated probe, 635/667 nm fluorescence, primary screen (AID 1115); conditions: small-molecule microarray, higher = more signal;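 further: probe is biotinylated aNog protein used at 0.15 µg/mL for 1 h at 4 C; z-score combines 667 nm fluorescence of each spot with its signal to noise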
[19] = biological target: Torsin-1A-interacting protein 1 (Homo sapiens) (UniProt Q5JTV8); assay: compound microarray binding of lysate hLAP1 – cell lysate, small-molecule microarray, COS7 lysate, 635/667 nm fluorescence, primary screen (AID 1116); conditions: 635 nm fluorescence, higher = more signal
Sequence of Torsin-1A-interacting protein 1 (Homo sapiens) (Q5JTV8 whole entry, looked up): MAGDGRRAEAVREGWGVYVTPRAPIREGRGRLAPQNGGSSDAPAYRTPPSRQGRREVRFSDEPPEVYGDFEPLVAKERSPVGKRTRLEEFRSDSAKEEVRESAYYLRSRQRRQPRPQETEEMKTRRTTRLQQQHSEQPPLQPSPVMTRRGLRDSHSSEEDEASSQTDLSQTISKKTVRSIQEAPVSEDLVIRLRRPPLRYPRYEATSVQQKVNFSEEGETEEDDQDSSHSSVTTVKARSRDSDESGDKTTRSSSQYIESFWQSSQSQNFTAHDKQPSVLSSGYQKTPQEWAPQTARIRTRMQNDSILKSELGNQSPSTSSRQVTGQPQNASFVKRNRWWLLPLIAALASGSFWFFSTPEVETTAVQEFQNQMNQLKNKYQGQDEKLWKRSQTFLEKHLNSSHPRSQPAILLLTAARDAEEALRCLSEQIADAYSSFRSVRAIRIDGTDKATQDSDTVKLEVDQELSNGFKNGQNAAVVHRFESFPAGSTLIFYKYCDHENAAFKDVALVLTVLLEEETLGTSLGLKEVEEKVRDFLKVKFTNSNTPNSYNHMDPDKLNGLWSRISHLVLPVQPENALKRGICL

[20] = biological target: Alpha-bungarotoxin (Bungarus multicinctus) (UniProt P60615); assay: compounds binding labelled alpha-BTX control protein – biochemical, small-molecule microarray, Alexa647 label, 635/667 nm fluorescence, artefact control for SMM control protein annotation, profiling panel (AID 1117); conditions: alpha-BTX-A647 binding fluorescence, higher = more signal
Sequence of Alpha-bungarotoxin (Bungarus multicinctus) (P60615 whole entry, looked up): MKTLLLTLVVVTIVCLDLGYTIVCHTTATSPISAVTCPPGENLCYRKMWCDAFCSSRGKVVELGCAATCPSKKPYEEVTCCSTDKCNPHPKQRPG

Row | Compound | composite z-score [1] | composite z-score [2] | composite z-score [3] | z-score [4] | composite z-score [5] | composite z-score [6] | composite z-score [7] | composite z-score [8] | composite z-score [9] | composite z-score [10] | composite z-score [11] | z-score [12] | composite z-score [13] | composite z-score [14] | composite z-score [15] | composite z-score [16] | composite z-score [17] | composite z-score [18] | composite z-score [19] | composite z-score [20]
1 | [N-]=[N+]=NCc1ccccc1[C@H]1OC(c2ccc(OCCCO)cc2)=N[C@@]1(Cc1ccccc1N=[N+]=[N-])C(=O)NCc1ccccc1 | 1.01 | 1.09 | 1.1 | 0.672 (inactive) | 1.03 | 1.04 | -0.296 | 0.62 | -0.193 | 1.13 | 0.716 | -2.02 | -0.334 | 1.54 | 0.642 | 0.239 | 0.407 | 0.57 | 0.447 | 1.71
2 | CC(C)(C)OC(=O)CC[C@]1(C(=O)NCCN2CCOCC2)N=C(c2ccc(OCCCO)cc2)O[C@H]1c1ccccc1CN=[N+]=[N-] | 0.639 | 0.626 | 0.777 | -1.59 (inactive) | -0.0042 | 0.813 | -0.243 | -0.49 | -0.663 | 0.82 | 0.309 | -1.77 | 0.0415 | 1.12 | 0.608 | -0.0944 | 0.0469 | 0.816 | 2.12 | 2.01
3 | CCN1C(C)=C(C(=O)OC)[C@@H](c2ccccc2)N2C(=O)[C@@]3(C(=O)OC)O[C@@]12[C@@H]1C(=O)N(c2ccccc2)C(=O)[C@@H]13 | 0.286 | 0.0355 | -0.253 | -1.66 (inactive) | 1 | 0.85 | 0.472 | 1.24 | 0.4 | -0.545 | 0.121 | -0.181 | 0.341 | -0.173 | -0.525 | -0.0758 | 0.0893 | 0.221 | 0.905 | 0.38
4 | CCc1cccc(NC(=O)O[C@H]2[C@H](OC(=O)Nc3ccccc3)[C@@H](OC(=O)Nc3ccccc3)[C@@H](OC)O[C@@H]2CO)c1 | 1.35 | 0.169 | 0.37 | -0.0187 (inactive) | 1.54 | 1.07 | 0.0832 | 1.41 | 0.319 | 0.451 | 1.51 | -3.51 | 0.273 | 1.19 | -0.291 | 0.0267 | 0.19 | 1.34 | 2.41 | 1.2
5 | CCC(=O)[C@]12O[C@@]3([C@@H]4C(=O)OCC[C@@H]41)N(Cc1ccccc1)C(C)=C(C(=O)OC)[C@@H](c1ccccc1)N3C2=O | 0.401 | -0.393 | -0.314 | -1.15 (inactive) | 0.0848 | -0.588 | -0.0835 | -0.782 | -0.0297 | 1.47 | -2.88 | 0.286 | 0.271 | -0.146 | -0.0047 | -0.16 | -0.0653 | -0.196 | -0.398 | -0.621
6 | CCC#CCN(Cc1ccccc1Br)[C@H](/C=C/c1ccccc1)[C@@H](O)Cc1ccccc1 | 0.193 | 0.0099 | 1.28 | -1.89 (inactive) | -0.89 | -0.688 | -1.53 | -1.81 | -1.6 | 1.05 | -0.0687 | -2.58 | -0.635 | -0.481 | 0.402 | -0.152 | -0.138 | -0.326 | -0.613 | -0.0441
7 | Cc1ccc(N2C(=O)c3ccccc3[C@](C)(C(=O)O)[C@@H]2c2ccc(CO)cc2)nc1 | -0.445 | -0.322 | 0.365 | 0.763 (inactive) | -0.883 | -1.45 | -2.18 | -1.21 | -0.967 | -0.292 | -2.5 | 0.0767 | -1.64 | 0.202 | 0.823 | -0.304 | 0.608 | -0.459 | -0.415 | -0.666
8 | Cc1ccc(S[C@]2(C(=O)NC(C)C)CC(=O)N(Cc3cc(C(F)(F)F)cc(C(F)(F)F)c3)[C@@H]2c2ccc(CO)cc2I)cc1 | -0.602 | 0.0628 | 0.892 | -0.181 (inactive) | -0.816 | -0.504 | -1.36 | -0.923 | -1.27 | -0.748 | 0.785 | -0.563 | -0.832 | -0.502 | -0.384 | -0.132 | 0.0815 | -0.036 | -0.596 | 0.57
9 | Cc1ccc([C@@H]2CC=C(C(=O)O)[C@H](c3ccccc3)N2S(=O)(=O)c2ccc(C)cc2)cc1 | 1.44 | 0.52 | 1.23 | 0.0744 (inactive) | 1.24 | 0.78 | -0.755 | 0.0604 | -1.69 | -0.575 | 0.961 | 0.712 | -0.23 | 2.35 | 0.535 | 0.0599 | 0.374 | 1.05 | 1.9 | 1.79
10 | C=C(CCCC)C(=O)CC[C@@H](OC(=O)c1cccnc1)c1cccc(OCCO)c1 | 1.48 | -0.246 | 0.238 | 3.57 (inactive) | 0.72 | 0.13 | -0.237 | -0.242 | 0.265 | 1.2 | -0.0891 | -3.58 | 0.0009 | -0.708 | -1.47 | -0.0213 | -0.0977 | 0.314 | 0.469 | 1.76
11 | CO[C@@H]1COC(=O)CC=C[C@H](C)COC(=O)[C@H](Cc2ccccc2)NC(=O)CC=C[C@H]1C | 0.534 | -1.19 | -1.74 | -0.912 (inactive) | 0.472 | 0.622 | 1.03 | 1.25 | 2.22 | 1.36 | -0.416 | 1.06 | 1.31 | -1.59 | -2.38 | -0.288 | 0.0048 | -0.547 | -0.0955 | -1.36
